According to PubChem BioAssay AID504332 (National Center for Advancing Translational Sciences (NCATS), 2011):
Screen size: about 350,000 compounds; about 31,000 (8.9%) were called active. Entries that show only a call come without a potency. Roughly 15% stayed inconclusive and do not appear here. Many of the other results were omitted from the sample, so actives are more common in it than they were. Unmarked numbers belong to inactive results. The call rests on the fitted dose curve; in most records, active means well fitted inhibition curve with a large enough effect; inconclusive means small, poorly fitted or top-dose-only effect; inactive means no such curve, though single readings can be large or run the other way.

Target: Histone-lysine N-methyltransferase EHMT2 (Homo sapiens) (UniProt Q96KQ7)
Sequence (Q96KQ7 913-1193 limits assumed): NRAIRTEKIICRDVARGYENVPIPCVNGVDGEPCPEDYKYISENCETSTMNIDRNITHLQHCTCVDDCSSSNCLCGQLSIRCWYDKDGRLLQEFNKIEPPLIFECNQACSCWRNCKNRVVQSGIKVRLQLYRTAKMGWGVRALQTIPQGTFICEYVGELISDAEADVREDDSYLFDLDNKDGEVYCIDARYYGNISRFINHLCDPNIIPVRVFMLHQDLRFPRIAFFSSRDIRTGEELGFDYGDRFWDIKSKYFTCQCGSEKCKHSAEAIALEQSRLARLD
Assay: qHTS Assay for Inhibitors of Histone Lysine Methyltransferase G9a; further: nearly all actives have a fitted effect of over 75% in size
Settings: G9a H3K9 monomethylation, AlphaScreen, 2 h; series mostly up to 59 µM
Outline: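 Methyltransferase reactions run at room temperature for 2 h (20 nM enzyme, 500 nM biotin-H3K9 peptide, 20 uM SAM) after a 15 min compound preincubation; product detected by AlphaScreen beads and anti-H3K9me1 antibody.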
Potency means the concentration at half of the fitted maximal effect.

Row | SMILES | Potency | activity, negative = inhibition
1 | COc1cc(NC(=O)CSc2nc3nc(C)c(Cc4ccc(C)cc4)c(C)n3n2)cc(OC)c1OC | inactive | –
2 | COc1ccccc1C(=O)NCCn1cc(SCc2ccccc2Cl)c2ccccc21 | inactive | –
3 | CCCCC(C(=O)OCC(=O)c1ccc(OC)cc1)N1C(=O)c2ccccc2C1=O (stereo not drawn) | inactive | –
4 | CCn1c(SCC(=O)Nc2ccc3c(c2)OCCO3)nnc1C(C)C | – | -11.6% [at 102 µM]
5 | CCN1CCN(Cc2c(O)ccc3oc(C)c(C(=O)Nc4ccc(C)cc4C)c23)CC1 | inactive | –
6 | COc1ccc(NS(=O)(=O)c2ccc(C)c(C(=O)NCC(c3cccs3)N3CCOCC3)c2)cc1 (stereo not drawn) | inactive | –
7 | COc1ccc(NC(=O)C2CCCN(S(=O)(=O)c3cccc4nonc34)C2)cc1Cl (stereo not drawn) | inactive | –
8 | Cc1ccc(CC(=O)Nc2ccc(OC(F)F)c(Cl)c2)cc1C | inactive | –
9 | O=S(=O)(Nc1ccc(-n2cnnn2)cc1)c1ccc(Cl)cc1 | inactive | –
10 | COc1ccc(CCN2C(=O)N(c3cccc(OC)c3)C(=O)C2CC(=O)Nc2ccccc2)cc1 (stereo not drawn) | inactive | –
11 | NS(=O)(=O)c1ccc(NC(=S)NC(=O)c2cccnc2)cc1 | 50.1 µM (active) | –
12 | Cc1cc(Oc2ccc(Cl)cc2)nc(SCC(=O)c2ccccc2)n1 | inactive | –
13 | CCC(=O)c1ccc(OCC(O)CN2C(=O)NC(C)(C)C2=O)cc1 (stereo not drawn) | – | -1.44% [at 102 µM]
14 | COc1ccccc1CNC(=O)CCn1c(=O)c2ccccc2n(CC(=O)Nc2ccc(Br)cc2F)c1=O | inactive | –
15 | Cc1nc2cc(C(F)(F)F)ccc2n1CCNc1nc(-c2cc(Cl)c(N)c(Cl)c2)cs1 | 39.8 µM (active) | –
16 | COc1ccc(-c2csc(-c3c(N)c(C(=O)c4ccc(OC)c(OC)c4)n4ccccc34)n2)cc1 | inactive | –
17 | COc1ccc(Nc2cc(C(=O)NCCCN(C)c3ccccc3)c3ccccc3n2)c(OC)c1 | 7.94 µM (active) | –
18 | O=C(COC(=O)Cc1c[nH]c2ccccc12)NCCc1ccccc1 | inactive | –
19 | CCc1sc(C(=O)N2CCN(CC(=O)Nc3cccc(F)c3)CC2)cc1C | inactive | –
20 | COCCNC(=O)c1ccc(S(=O)(=O)c2ccc(Cl)cc2)c(NC(C)=O)c1 | inactive | –
21 | Cc1nn(-c2ccccc2)c2c1C(c1ccc(F)cc1)C(C#N)=C(N)O2 (stereo not drawn) | 50.1 µM (active) | –
22 | Cc1ccccc1N1C(=O)C2ON(c3ccccc3)C(c3ccncc3)C2C1=O (stereo not drawn) | 44.7 µM (active) | –
23 | O=C(O)c1ccc(/C=N/NC(=O)c2ccc(Br)cc2)cc1 | inactive | –
24 | COc1cccc(C(=O)NC(=O)Nc2ccc(-c3cc(C(F)(F)F)nn3-c3ccccc3)cc2)c1 | inactive | –

Row | SMILES | Potency | activity, negative = inhibition
25 | COc1ccccc1C1CCN(c2ccc([N+](=O)[O-])cn2)CC1 | inactive | –
26 | CCCCNC(=S)N/N=C1\CCCCc2ccccc21 | inactive | –
27 | O=C(c1ccc(C(F)(F)F)cc1)C1CCCN(C(=O)c2csnn2)C1 (stereo not drawn) | inactive | –
28 | Fc1ccc(OCc2nn3c(Cn4nnc5ccccc54)nnc3s2)cc1 | 11.2 µM (active) | –
29 | CCOC(=O)N1CCN(C(=O)c2ccc(S(=O)(=O)c3ccc(C)cc3)c(NC(C)=O)c2)CC1 | – | 29.4% [at 0.501 µM]
30 | Cc1ccc(CSc2nc(-c3ccccc3)c(C#N)c(=O)[nH]2)cc1 | – | 16.7% [at 2.33 µM]
31 | CCOC(=O)C(=O)C1C(=O)Nc2ccccc21 (stereo not drawn) | – | -47.2% [at 2.33 µM]
32 | Cc1cc(NCc2ccco2)n2c(nc3ccccc32)c1C#N | inactive | –
33 | Cc1ccc(NN=C2C(=O)OC(C)(C)OC2=O)c(C)c1 | inactive | –
34 | Cc1ccc(Nc2c(-c3ccc(N(C)C)cc3)nc3nc[nH]n23)cc1 | 2.51 µM (active) | –
35 | CCN(C(=O)c1sc2cc(OC)ccc2c1Cl)c1ccccc1 | inactive | –
36 | FC(F)(F)c1cc(Nc2nc3ccccc3c3nncn23)ccc1Cl | inactive | –
37 | O=C(Nc1cccnc1)c1cc(Cl)ccc1Cl | – | 5.34% [at 102 µM]
38 | CN(C(=O)COC(=O)c1nc(Cl)ccc1Cl)C1CCS(=O)(=O)C1 (stereo not drawn) | inactive | –
39 | COc1ccc(Cl)cc1S(=O)(=O)N1CCC(c2ccncc2)CC1 | inactive | –
40 | C#CCOc1ccc(C2CC(=O)Nc3c2c(C)nn3-c2nc(C)cc(C)n2)cc1 (stereo not drawn) | inactive | –
41 | NC(=O)C1CCN(C(=O)c2ccc3c(=O)n(Cc4cccc(Br)c4)c(=S)[nH]c3c2)CC1 | 39.8 µM (active) | –
42 | CC(=O)Nc1ccc(NC(=O)c2cc3sccc3n2Cc2ccc(F)cc2)cc1 | inactive | –
43 | O=C(Cc1ccc(Cl)cc1)NC(=S)Nc1ccccc1O | inactive | –
44 | CCCNC(=O)c1c(N)n(-c2ccc(S(N)(=O)=O)cc2)c2nc3ccccc3nc12 | 50.1 µM (active) | –
45 | COc1ccc(NC(=O)c2c(C)oc3c2CCCC3)cc1 | – | -13.4% [at 102 µM]
46 | O=C(NNC(=S)NCc1ccco1)C(c1ccccc1)c1ccccc1 | inactive | –
47 | O=C(Nc1nnc(-c2ccccc2)o1)c1cc(-c2cccs2)nc2ccccc12 | 39.8 µM (active) | –
48 | COc1ccccc1N1CCN(CC(=O)NCCc2ccc(S(N)(=O)=O)cc2)CC1 | inactive | –

Row | SMILES | Potency | activity, negative = inhibition
49 | O=C(c1cc(-c2ccc(F)cc2)on1)N1CCN(c2ccc(F)cc2)CC1 | inactive | –
50 | CCC1=Nc2cc(C(=O)NCC(C)c3ccccc3)ccc2Sc2ccc(C)cc21 (stereo not drawn) | inactive | –
51 | Cc1cc(=O)n2nc(N3CCCC(C(=O)NCc4cccc(Cl)c4)C3)sc2n1 (stereo not drawn) | inactive | –
52 | CCOc1ccc(NC(=O)CN(C)C(=O)c2cccc(S(=O)(=O)N3CCCC3)c2)cc1OCC | inactive | –
53 | O=S(=O)(c1ccc(Cl)cc1)c1nc(-c2ccco2)oc1N1CCCCC1 | – | 32.5% [at 12.7 µM]
54 | Cc1cc(/C=C(/C#N)C(=O)Nc2ccc(Cl)cc2)c(C)n1-c1cccnc1 | inactive | –
55 | Cc1ccc(Cl)cc1-n1ncc2c(N3CCC(C(N)=O)CC3)ncnc21 | inactive | –
56 | O=C1CN(C(=O)COc2c(Cl)cccc2Cl)c2ccccc2N1 | inactive | –
57 | CCn1cc(C(=O)N2CC(C)CC(C)C2)c(=O)c2cc(S(=O)(=O)N3CCCC3)ccc21 (stereo not drawn) | – | 12.6% [at 102 µM]
58 | Cc1cc(-c2csc(N)n2)c(C)n1Cc1ccccc1 | 28.2 µM (active) | –
59 | COc1cc(NC(=O)CN2C(=O)NC(C)(c3ccc(OC(F)F)cc3)C2=O)cc(OC)c1OC (stereo not drawn) | inactive | –
60 | O=C(NCC(=O)N1CCCC(C(F)(F)F)C1)c1ccccc1F (stereo not drawn) | – | -3.38% [at 102 µM]
61 | CCCC(=O)Nc1ccc(NC(=O)c2sc3ccccc3c2Cl)cc1 | inactive | –
62 | CC1=C(C(=O)N2CCN(c3cccc(C(F)(F)F)c3)CC2)C2(CCCCC2)OC1=O | inactive | –
63 | CCOc1ccc(C(=O)NCC(=O)N2CCCCCCC2)cc1OCC | – | 8% [at 0.501 µM]
64 | NC(=O)c1ccsc1NC(=O)COC(=O)COc1ccc(C=O)cc1 | – | -1.54% [at 12.7 µM]
65 | CCCC(=O)N1CCN(c2nnc(-c3ccc(C)cc3)c3ccccc23)CC1 | – | -4.7% [at 102 µM]
66 | Cc1cccc(OCCC(=O)Nc2cc(S(=O)(=O)N3CCCCC3)ccc2N2CCOCC2)c1 | inactive | –
67 | COC(=O)c1sc(NC(=O)COC(=O)C2CCC2)c(C(=O)OC)c1C | – | 11.6% [at 102 µM]
68 | O=C(NCCC1CCCCN1S(=O)(=O)c1ccccc1)C(=O)NCC1CCCO1 (stereo not drawn) | – | 10.2% [at 0.501 µM]
69 | CCOC(=O)N1CCN(C(=O)C2CCN(S(=O)(=O)c3cc(Cl)ccc3OCC)CC2)CC1 | inactive | –
70 | Cc1cccc(-n2cnc(C(=O)NNC(=S)Nc3ccccc3)c2)n1 | 28.2 µM (active) | –
71 | CCOC(=O)C1(Cc2ccccc2C)CCCN(C(=O)CN2C(=O)CSC2=O)C1 (stereo not drawn) | inactive | –
72 | CN(C)c1ccc(N/C=C/C(=O)C(F)(F)F)cc1 | 7.08 µM (active) | –

Row | SMILES | Potency | activity, negative = inhibition
73 | Fc1ccccc1N=C1Nc2cccc3cccc1c23 | – | 2.38% [at 102 µM]
74 | COc1ccc(-c2c(C)nn3c(N4CCC(C(=O)NCCC(C)C)CC4)cc(C)nc23)cc1OC | inactive | –
75 | CCCc1ccc(-c2csc(NC(=O)Cc3cccs3)n2)cc1 | inactive | –
76 | S=c1nc2ccccc2c2nc(-c3cccnc3)[nH]n12 | 10 µM (active) | –
77 | Cc1cccc(S(=O)(=O)N2CN(CC3CCCO3)c3nc4ccccc4nc32)c1 (stereo not drawn) | 50.1 µM (active) | –
78 | O=C(CSC(=S)N1CCOCC1)c1cc(Br)cc(Br)c1O | 79.4 µM (active) | –
79 | COc1ccc(CN(C)C(=O)CC(c2ccccc2)c2ccccc2)cc1 | inactive | –
80 | Cc1ccc(NC(=S)Nc2ccc(F)cc2)cc1 | inactive | –
81 | O=C(Nc1cc(Cl)ccc1N1CCOCC1)c1ccc(N2CCCC2=O)cc1 | inactive | –
82 | Cc1ccc(C)c(OCCC(=O)Nc2cccc(S(=O)(=O)N3CCCC3)c2)c1 | – | 6.86% [at 0.501 µM]
83 | Cc1ccc(-c2nc(-c3ccncc3)no2)c(C)c1 | inactive | –
84 | Cn1c(=O)n(Cc2c(F)cccc2Cl)c(=O)c2c1nc1n2CCN1c1ccc(F)cc1 | inactive | –
85 | CC(=O)c1ccc(NC(=O)CSc2nc(-c3ccccc3F)nc3c2c(=O)n(C)c(=O)n3C)cc1 | inactive | –
86 | O=C(NCC(c1ccco1)S(=O)(=O)c1cccs1)c1ccc(F)cc1 (stereo not drawn) | inactive | –
87 | COc1ccc(N2CCN(S(=O)(=O)c3ccc4c(c3)NC(=O)C(C)C(=O)N4)CC2)cc1 (stereo not drawn) | inactive | –
88 | C=CCn1c(SCc2c(C)noc2C)nc2sc3c(c2c1=O)CCC(C)C3 (stereo not drawn) | 39.8 µM (active) | –
89 | O=C(CSc1cccc[n+]1[O-])NCCCc1ccccc1 | inactive | –
90 | Cc1cc(C)cc(NC(=O)c2cnc3sc(N4CCCC4)nn3c2=O)c1 | inactive | –
91 | Cc1ccc(S(=O)(=O)c2nnn3c2nc(N2CCN(c4ccccc4F)CC2)c2cc(Cl)ccc23)cc1C | inactive | –
92 | COc1ccc(Br)cc1C1CC(=O)Nc2c1c(C)nn2-c1nc(C)cc(C)n1 (stereo not drawn) | inactive | –
93 | Cc1cccc(C2=N/C(=C/c3cccs3)C(=O)O2)c1 | inactive | –
